Assay results published in PubChem BioAssay (EPA / NIEHS).
Records with an inconclusive call do not appear. Calls of active or inactive are those of the source. How the source made its calls, unless noted: active means hit-call score of the fitted dose curve at least 0.9, where 1 is the maximum; inactive means score below 0.9.

Assays:
[1] = molecular target: Nucleoli Translocation, AR (gene 367) (UniProt P10275); assay: UPITT_HCI_U2OS_AR_TIF2_Nucleoli_Antagonist: University of Pittsburgh U2OS Androgen Receptor-Transcriptional Intermediary Factor 2 (AR-TIF2) Antagonism High Content Imaging Assay for Nucleoli Translocation (AID 2283997; active means hit-call score of the fitted dose curve at least 0.9, where 1 is the maximum)
Nucleoli Translocation, AR (gene 367), sequence (P10275 whole entry, looked up, the tested form may be a part): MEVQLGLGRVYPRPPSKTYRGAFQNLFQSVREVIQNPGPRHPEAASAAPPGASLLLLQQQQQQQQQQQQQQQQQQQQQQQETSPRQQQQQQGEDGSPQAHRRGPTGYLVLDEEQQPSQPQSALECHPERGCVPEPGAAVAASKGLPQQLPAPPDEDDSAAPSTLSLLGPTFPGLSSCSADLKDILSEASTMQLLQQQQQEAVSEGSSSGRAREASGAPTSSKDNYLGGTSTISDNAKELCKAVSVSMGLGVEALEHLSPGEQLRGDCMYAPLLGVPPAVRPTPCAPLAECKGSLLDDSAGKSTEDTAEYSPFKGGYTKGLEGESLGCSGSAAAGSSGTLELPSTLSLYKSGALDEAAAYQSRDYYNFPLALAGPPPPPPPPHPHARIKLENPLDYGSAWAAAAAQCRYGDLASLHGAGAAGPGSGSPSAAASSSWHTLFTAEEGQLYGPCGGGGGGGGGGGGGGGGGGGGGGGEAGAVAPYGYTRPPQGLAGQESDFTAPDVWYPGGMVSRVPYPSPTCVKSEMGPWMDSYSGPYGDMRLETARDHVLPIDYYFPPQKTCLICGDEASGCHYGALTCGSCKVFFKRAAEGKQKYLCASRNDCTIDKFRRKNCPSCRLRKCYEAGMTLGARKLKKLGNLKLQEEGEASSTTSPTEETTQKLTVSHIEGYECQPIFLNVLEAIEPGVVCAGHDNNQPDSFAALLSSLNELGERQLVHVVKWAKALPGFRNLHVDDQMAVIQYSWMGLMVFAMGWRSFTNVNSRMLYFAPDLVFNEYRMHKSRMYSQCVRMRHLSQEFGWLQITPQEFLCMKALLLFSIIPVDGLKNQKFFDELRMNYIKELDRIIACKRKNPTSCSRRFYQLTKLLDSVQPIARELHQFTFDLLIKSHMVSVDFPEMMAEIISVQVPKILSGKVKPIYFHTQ
Method in brief: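 Measured quantity was AR-RFP fluorescence localized to nucleoli in engineered U2OS cells also bearing TIF2-GFP, acquired on automated high-content imagers. Primary testing used 20 uM compound; actives were confirmed in triplicate wells.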

[2] = molecular target: Nucleoli Translocation, AR (gene 367) (UniProt P10275); assay: UPITT_HCI_U2OS_AR_TIF2_Nucleoli_Agonist: University of Pittsburgh U2OS Androgen Receptor-Transcriptional Intermediary Factor 2 (AR-TIF2) Agonism High Content Imaging Assay for Nucleoli Translocation (AID 2283998; active means hit-call score of the fitted dose curve at least 0.9, where 1 is the maximum)
Method in brief: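 Cells express human AR fused to red fluorescent protein and TIF2 fused to GFP. Red fluorescence in the nucleolar region was quantified by high-content imaging and fitted as gain-of-signal against a DMSO baseline. Compounds were tested at 0.195 to 50 uM final (0.5% DMSO).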

[3] = molecular target: Ratio of Nucleoli Translocation and Cytoplasm, AR (gene 367) (UniProt P10275); assay: UPITT_HCI_U2OS_AR_TIF2_Nucleoli_Cytoplasm_Ratio_Antagonist: University of Pittsburgh U2OS Androgen Receptor-Transcriptional Intermediary Factor 2 (AR-TIF2) Antagonism High Content Imaging Assay for Ratio of Nucleoli Translocation and Cytoplasm (AID 2283999; active means hit-call score of the fitted dose curve at least 0.9, where 1 is the maximum;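 further: antagonists lower the DHT-driven ratio of nucleolar to cytoplasmic red signal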)
Ratio of Nucleoli Translocation and Cytoplasm, AR (gene 367), sequence (P10275 whole entry, looked up, the tested form may be a part): as above
Method in brief: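 Human osteosarcoma U2OS line, AR fused to RFP, coactivator TIF2 fused to GFP. Cpds 20 uM final, 0.2% DMSO (screen); 0.195–50 uM final, 0.5% DMSO (CRC). Endpoint: nucleoli/cytoplasm red signal ratio, DHT as baseline, loss-of-signal antagonist mode.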

[4] = molecular target: Ratio of Nucleoli Translocation and Cytoplasm, AR (gene 367) (UniProt P10275); assay: UPITT_HCI_U2OS_AR_TIF2_Nucleoli_Cytoplasm_Ratio_Agonist: University of Pittsburgh U2OS Androgen Receptor-Transcriptional Intermediary Factor 2 (AR-TIF2) Agonism High Content Imaging Assay for Ratio of Nucleoli Translocation and Cytoplasm (AID 2284000; active means hit-call score of the fitted dose curve at least 0.9, where 1 is the maximum;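 further: hits raise the red nucleolar to cytoplasm ratio above vehicle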)
Method in brief: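 Read-out first: nucleolar-to-cytoplasm ratio of red (AR-RFP) signal, quantified by high-content imaging in U2OS cells co-expressing TIF2-GFP. Activity is scored as signal increase over DMSO. Single-point screening used 20 uM final (0.2% DMSO).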

[5] = CCTE_Harrill_HTTr_Viability_MCF7: CCTE's 6-hour Cell Viability Assessment for the High-Throughput Transcriptomics (HTTr) Platform, in MCF-7 cells cultured in DMEM + 10% fetal bovine serum, Harrill Lab (AID 2284010)
Method in brief: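 Cells were dosed with chemicals in an eight-point dilution series, imaged 6 hours later for propidium iodide uptake, and the endpoint was analyzed by bidirectional fitting against DMSO as negative control.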

[6] = CCTE_Harrill_HTTr_Apoptosis_MCF7: CCTE's 6-hour Apoptosis Assessment for the High-Throughput Transcriptomics (HTTr) Platform, in MCF-7 cells cultured in DMEM + 10% fetal bovine serum, Harrill Lab (AID 2284011)
Method in brief: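 MCF-7 cells in DMEM + 10% fetal bovine serum were exposed to chemicals for 6 hours over an eight-point dilution series. Caspase-3/7 activation was imaged by high content imaging with CellEvent Caspase 3/7 Green; bidirectional fitting used DMSO as baseline.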

[7] = CCTE_Simmons_MITO_basal_resp_rate: CCTE's HepG2 Seahorse XF Respirometric Screening Assay at Basal Respiratory State, Simmons Lab (AID 2284001); settings: actives raise or lower the signal
Method in brief: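 HepG2 respirometry; 7-pt titration 125 nM–100 uM final; kinetic OCR at 6 min intervals for 72 min; n=3 biological, technical singles; DMSO baseline, gain or loss fit; fenpyroximate (decrease) and 2,4-DNP (increase) controls.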

[8] = CCTE_Simmons_MITO_max_resp_rate: CCTE's HepG2 Seahorse XF Respirometric Screening Assay at Maximal Respiratory State [uncoupled], Simmons Lab (AID 2284002); settings: actives raise or lower the signal
Method in brief: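 HepG2 oxygen consumption was read on a Seahorse XF96 after FCCP uncoupler injection, following test compound injection; 7 concentrations, 125 nM–100 uM final, three biological replicates. Bidirectional fitting against DMSO vehicle baseline.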

[9] = CCTE_Simmons_MITO_inhib_resp_rate: CCTE's HepG2 Seahorse XF Respirometric Screening Assay at Inhibited Respiratory State [full ETC block], Simmons Lab (AID 2284006); settings: actives raise or lower the signal
Method in brief: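 Compound injected onto HepG2 cells (125 nM–100 uM final, 7 points); FCCP then rotenone/antimycin A added. Oxygen consumption read every 6 min (3 min mix, 3 min measure) for 72 min. Inhibited-state OCR fitted against DMSO.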

[10] = CCTE_Simmons_MITO_viability: CellTiter-Glo Viability Assessment for CCTE's HepG2 Seahorse XF Respirometric Screening Assay [post-hoc], Simmons Lab (AID 2284007; active means hit-call score of the fitted dose curve at least 0.9, where 1 is the maximum;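 on AC50: cells exposed to chemical for 90 min before the ATP read; actives lower ATP signal relative to DMSO baseline meaning reduced viability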)
Method in brief: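 After the Seahorse oxygen-consumption sequence (basal, FCCP, rotenone/antimycin A; 72 min total), HepG2 viability was scored as ATP content by bioluminescence. Chemicals ran at seven concentrations up to 100 uM final for 90 min.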

[11] = CCTE_Harrill_HTTr_CellCount_MCF7: CCTE's Cell Proliferation Assessment for the High-Throughput Transcriptomics (HTTr) Platform, Harrill Lab (AID 2284012; active means hit-call score of the fitted dose curve at least 0.9, where 1 is the maximum;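 further: count of Hoechst-stained nuclei per well by high-content imaging in MCF-7 cells; cells exposed to compound for six hours; intended direction is loss of nuclei count meaning fewer cells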)
Method in brief: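 Chemicals in eight-point dilution series are added to MCF-7 cells for six hours, nuclei are stained with Hoechst and imaged, and per-well nuclei counts are fitted in both directions relative to DMSO controls.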

DIO1 (gene 1733) = assay: CCTE_GLTED_hDIO1: CCTE's human Deiodinase 1 (DIO1) Inhibition Assay, Great Lakes Toxicology and Ecology Division (GLTED) Lab (AID 2283987; active means hit-call score of the fitted dose curve at least 0.9, where 1 is the maximum;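 further: isolated human DIO1 enzyme in a cell-free setup rather than cells; enzyme activity read as free iodide liberated from substrate via Sandell-Kolthoff colorimetry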)
Method in brief: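 Cell-free human DIO1 enzyme was incubated with test chemical for 3 h, and iodide released from substrate was measured by Sandell-Kolthoff absorbance. Loss of signal versus DMSO baseline indicated inhibition; plates were run in triplicate.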

[12] = CCTE_Shafer_MEA_acute_spike_number: CCTE's Neural Acute Assay for Total Number of Spikes, Shafer Lab (AID 2284008);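 on AC50: curve fitted for decrease in spike count so AC50 reflects inhibitors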
Method in brief: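 Primary rat cortical neurons on 16-electrode MEA wells; on DIV 13 or 15, 40-min baseline then 40-min recording with compound (0.03-40 uM) at 37 C. Spikes detected at 8x rms noise; percent change versus baseline, DMSO as negative control.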

[13] = CCTE_Shafer_MEA_acute_firing_rate_mean: CCTE's Neural Acute Assay for Mean Firing Rate, Shafer Lab (AID 2284009);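 further: analyzed for loss of signal so actives lower firing rate relative to DMSO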
Method in brief: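 Percent change in well-mean firing rate was derived from extracellular spikes detected at 8x rms noise (300-5000 Hz band-pass) before and after a 40-min compound exposure. Cultures were primary rat cortical neurons, tested at 0.03-40 uM.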

[14] = CCTE_Shafer_MEA_acute_burst_number: CCTE's Neural Acute Assay for Single-Electrode Bursts, Shafer Lab (AID 2284013)
Method in brief: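 Spontaneous network activity of primary rat cortical neurons was recorded extracellularly on microelectrode arrays at 37 C, with 40-min periods before and during exposure to 0.03-40 uM compound on DIV 13 or 15.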

[15] = CCTE_Shafer_MEA_acute_burst_duration_mean: CCTE's Neural Acute Assay for Mean Burst Duration, Shafer Lab (AID 2284014);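 further: hits are decreases in mean burst duration relative to DMSO controls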
Method in brief: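 Read-out is the per-well percent change in mean burst duration (first to last spike within a single-electrode burst) between 40-min recordings before and after compound. Cultures were primary rat cortical neurons on MEAs, dosed at 0.03-40 uM on DIV 13 or 15.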

[16] = CCTE_Shafer_MEA_acute_per_burst_spike_number_mean: CCTE's Neural Acute Assay for Average Number of Spikes Per Burst, Shafer Lab (AID 2284015);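 further: hits are decreases in mean spikes per burst versus baseline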
Method in brief: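 Rat primary cortical neurons on 48-well MEAs (DIV 13 or 15) were treated with 0.03-40 uM compound at 37 C. Mean spikes per burst over 40 min were recorded before and after exposure and expressed as percent change from baseline, relative to DMSO.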

[17] = CCTE_Shafer_MEA_acute_interburst_interval_mean: CCTE's Neural Acute Assay for Mean Interburst Interval, Shafer Lab (AID 2284016);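 further: percent change of mean interburst interval versus each well's own pre-dose baseline; curves fitted for decrease in interburst interval relative to DMSO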
Method in brief: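 Rat primary cortical neurons on 48-well MEAs at DIV 13 or 15 were exposed acutely to 0.03-40 uM. Spikes detected at 8x rms noise, 37 C. Mean interburst interval from 40 min recordings expressed as percent change from 40 min pre-treatment baseline.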

[18] = CCTE_Shafer_MEA_acute_burst_percentage_mean: CCTE's Neural Acute Assay for Percentage of Spikes in a Burst, Shafer Lab (AID 2284017);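 on AC50: curve fitted for loss of signal so potency reflects decreased burst percentage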
Method in brief: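 Primary rat cortical neurons on 48-well MEA plates, treated on DIV 13 or 15 at 0.03-40 uM. Spikes detected at 8x rms noise at 37C; percent change from 40-min baseline to 40-min post-dose recording, fitted versus DMSO.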

Measured: AC50

Oc1ccc2ccccc2c1
inactive: [1] | [2] | [3] | [4] | [5] | [6]

CN1C(=O)N(c2ccccc2Br)Cc2cnc(Nc3ccc4c(c3)OCC(CO)O4)nc21 (stereo not drawn)
inactive: [9] | [5] | [6] | [11]
active: [7] 35.1 µM | [8] 50 µM | [10] 33.7 µM

CCCCCCCCN(C)CCCCCCCC
inactive: [1] | [4] | [5] | [6]

CC(C)(c1cc(Br)c(O)c(Br)c1)c1cc(Br)c(O)c(Br)c1
inactive: [9] | [10] | [12] | [13] | [5] | [6] | [14] | [15] | [16] | [17]
active: DIO1 (gene 1733) 37.6 µM | [7] 4.5 µM | [8] 6.61 µM | [18] 19.1 µM

CC(C)(C)c1cc(/C=C2\SC(N)=NC2=O)cc(C(C)(C)C)c1O
active: DIO1 (gene 1733) 3.01 µM | [12] 14.7 µM | [13] 14.8 µM | [17] 14.6 µM
inactive: [5] | [6] | [11] | [14] | [15] | [16] | [18]

NC(=O)c1nc(-c2cccc(-c3cc(F)ccc3OCC(F)(F)C(F)(F)F)c2)n[nH]1
active: [2] 13.2 µM | [4] 12.7 µM | [7] 6.26 µM | [8] 6.36 µM | [12] 0.648 µM | [13] 0.649 µM | [14] 0.446 µM | [16] 4.11 µM | [18] 7.48 µM
inactive: [1] | [3] | [9] | [10] | [5] | [6] | [11] | [15] | [17]

C[C@]12CC[C@@H]3c4ccc(O)cc4CC[C@H]3[C@@H]1CC[C@H]2O
active: [7] 36.1 µM
inactive: [8] | [9] | [10] | [12] | [13] | [5] | [6] | [11] | [14] | [15] | [16] | [17] | [18]

O=C(O)Cn1c(=O)n(Cc2ccc(Br)cc2F)c(=O)c2ccc(Cl)cc21
inactive: [1] | [2] | [3] | [4] | [5] | [6]

O=C(Nc1ccc(Cl)cc1)Nc1ccc(Cl)c(Cl)c1
active: [1] 5.24 µM
inactive: [3] | [4] | [5] | [6]

Cc1oc2c(NC(=O)c3c(Cl)cccc3Cl)cccc2c1C(C)(C)O
inactive: [5] | [6] | [11]

CCCOC(=O)c1cc(O)c(O)c(O)c1
inactive: [5] | [6] | [11]

O=C(O)c1ccccc1-n1cc(C(=O)O)c(=O)c2cc(Nc3c(F)cc(F)cc3Cl)c(Cl)cc21
inactive: [12] | [13] | [5] | [6] | [11] | [14] | [15] | [17] | [18]
active: [16] 20 µM

CCO[Si](CCCNC(N)=O)(OCC)OCC
inactive: [5] | [6]

Cc1ccc2oc(CN(Cc3ccccc3)C(=O)Nc3c(F)cc(F)cc3F)c(-c3ccc(Cl)cc3)c2c1
inactive: [5] | [6] | [11]

CCCCOC(=O)CC(CC(=O)OCCCC)(OC(C)=O)C(=O)OCCCC
inactive: [5] | [6] | [11]

C[C@]12CC[C@@H]3c4ccc(O)cc4CC[C@H]3[C@@H]1CCC2=O
inactive: [5] | [6] | [11]

COc1ccc2cc(S(=O)(=O)N[C@H](CC(=O)N[C@H](Cc3ccc(CN4[C@H](C)CCC[C@@H]4C)cc3)C(=O)N(C)C(C)C)c3ccc4c(c3)OCO4)ccc2c1
inactive: [5] | [6] | [11]

c1ccc2ccccc2c1
inactive: [5] | [6]

COc1cccc([C@H](O)C2CCN(CCc3ccc(F)cc3)CC2)c1OC
active: [12] 2.87 µM | [13] 2.87 µM | [14] 2.88 µM
inactive: [5] | [6] | [15] | [16] | [17] | [18]

O=C(OCCCCCCOC(=O)c1ccccc1)c1ccccc1
inactive: [5] | [6] | [11]

c1ccc(C[n+]2cccc3ccccc32)cc1
inactive: [5] | [6]

CC[C@@H]1C[C@H](N(Cc2cc(C(F)(F)F)cc(C(F)(F)F)c2)C(C)=O)c2cc(C(F)(F)F)ccc2N1C(=O)OC(C)C
active: [15] 4.21 µM
inactive: [12] | [13] | [5] | [6] | [14] | [16] | [17] | [18]

CCCCCc1ccc(N)cc1
inactive: [5] | [6] | [11]

CC(O)CC(C)(C)O (stereo not drawn)
inactive: [12] | [13] | [5] | [6] | [11] | [14] | [15] | [16] | [17] | [18]
